This note sets out measurements from publication PMC9574860, “Chemical Toolkit for PARK7: Potent, Selective, and High-Throughput” (Journal of Medicinal Chemistry, 2022).

In all, about 7,900 compounds went through this assay and about 400 (5.1%) showed an effect of 50% or more. Many of the other results were omitted from the sample, so strong results are more common in it than they were.

Chain of Parkinson's disease protein 7 (PARK7/DJ1) (Q99497 whole entry, looked up, the tested form may be a part): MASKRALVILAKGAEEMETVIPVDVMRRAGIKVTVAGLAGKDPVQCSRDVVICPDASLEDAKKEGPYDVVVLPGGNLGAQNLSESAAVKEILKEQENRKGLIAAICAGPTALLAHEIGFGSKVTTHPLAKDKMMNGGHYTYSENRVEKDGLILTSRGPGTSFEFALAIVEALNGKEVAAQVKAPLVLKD

The assay deals with Parkinson's disease protein 7 (PARK7/DJ1) (human, UniProt Q99497). Nature of the assay: primary screen, percent inhibition; read as competition with a fluorescent probe by fluorescence polarization; higher = more effect of the substance. Conditions: 100 µM. The gist of the method:
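Covalent fragments at 100 μM final were incubated 2 h with 0.2 μM PARK7, then 20 nM probe JYQ-107 added for a further 2 h. Fluorescence polarization read at 480/520 nm; relative FP loss versus reference controls gave remaining enzyme activity.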
Take `O=C1OCCC1n1nnc(-c2ccc(F)cc2)n1` (stereo not shown): the Inhibition % is recorded as 4.53%.

In the case of `COc1ccc(S(=O)(=O)n2ccc(C)n2)cc1`, the Inhibition % is recorded as 7.42%.

On to `COc1cccc(CN(C)C(=O)CCl)c1`, for which the Inhibition % was 76.7%.

Take `O=C(CCl)C1CCCCO1` (stereo not shown): the Inhibition % is 94.5%.

In the case of `Cc1ccc2[nH]c3c(c2c1)CN(C(=O)n1ccnc1)CC3`, the Inhibition % turned out to be 67.1%.

For the molecule `O=C(CCl)c1ccc(CC(=O)N2CCOCC2)s1`, the Inhibition % is given as 7.37%.

Take `CN1CCN(c2cccc(C#N)n2)CC1`: the Inhibition % came to 5.08%.

For the molecule `Cc1ccc(S)nc1`, the Inhibition % was 7.53%.

Turning to `CCc1cc(S(=O)(=O)n2ccnc2)ccc1OC`, the Inhibition % was 7.72%.

For `O=C(Nc1cccc(S(=O)(=O)F)c1)c1ccoc1C(F)(F)F`, the Inhibition % was 96.8%.

Turning to `CN(CC1CCCCC1)C(=O)CCl`, the Inhibition % is 50%.

With `CSc1ccc(C(=O)CCl)cc1`, the Inhibition % is 89.6%.

Take `ClCCCc1cccnc1`: the Inhibition % is recorded as 7.37%.

On to `CN(C)CCCn1c(S)nc2ccccc2c1=O`, for which the Inhibition % is on record as 5.79%.

As to `C=CC(=O)NCc1ccc(C)s1`, the Inhibition % is given as 1.04%.

In the case of `O=C(CCl)NCc1ccc(F)cc1C(F)(F)F`, the Inhibition % is 13.5%.

For `N#Cc1ncn(Cc2c(F)cccc2Cl)n1`, the Inhibition % came to 0.988%.

As for `COc1ncc(S(=O)(=O)F)cn1`, the Inhibition % was 31.2%.

In the case of `Cc1cccc(N2CCN(C(=O)n3ccnc3)CC2)c1C`, the Inhibition % worked out at 6.87%.

Regarding `Cc1ccc(Oc2ccc(Cl)cc2NC(=O)CCl)cc1`, the Inhibition % was determined as 2.17%.

For `C=CC(=O)N1CCOCC1c1cccn1C` (stereo not shown), the Inhibition % worked out at 7.42%.

Consider `CN(C)CCOc1ccccc1B1OC(C)(C)C(C)(C)O1`, for which the Inhibition % was 6.97%.

With `C=CC(=O)N1CCC12CCOC2` (stereo not shown), the Inhibition % worked out at 7.06%.

With `COc1ccc(B2OC(C)(C)C(C)(C)O2)c(C#N)c1`, the Inhibition % is on record as 7.16%.

`O=C1SCCN1CN1CCN(c2ccccc2F)CC1`: the Inhibition % is recorded as 3.81%.

As for `N#CC(=Cc1ccccc1OCC(F)(F)F)C(N)=O`, the Inhibition % stood at 22.7%.

For the molecule `C=CC(=O)Nc1ccc2occc2c1`, the Inhibition % is 9.28%.

On to `C=CC(=O)N1CCN(c2ccc(C)o2)C(=O)C1`, for which the Inhibition % was determined as 5.39%.

For the molecule `Cc1nn(S(=O)(=O)c2ccccc2)c(C)c1C`, the Inhibition % stood at 6.77%.

In the case of `C=CC(=O)Nc1cccc2c1CN(CC(C)C)C2`, the Inhibition % was determined as 8.44%.

On to `O=S(=O)(F)c1ccccc1O`, for which the Inhibition % is given as 9.92%.

For the molecule `O=C1OCCC1Sc1ccc2ccccc2n1` (stereo not shown), the Inhibition % is recorded as -0.865%.

Consider `Cc1cc(C=C(C#N)C(N)=O)c(C)n1C1CC1`, for which the Inhibition % is on record as 2.13%.

Turning to `COc1ccc(NS(=O)(=O)c2ccc(S(=O)(=O)F)cc2)cn1`, the Inhibition % came out at 100%.

Regarding `C=CC(=O)NCCCC(=O)N1CCc2sccc2C1`, the Inhibition % is on record as 10.7%.

For `Cc1nc(C(C)(C)C)nc(S)c1C(=O)O`, the Inhibition % was 1.97%.

With `O=S(=O)(F)c1ccc(S(=O)(=O)Nc2cccc(F)n2)cc1`, the Inhibition % is 54.7%.
